Bioassay records deposited in PubChem by National Center for Advancing Translational Sciences (NCATS).
The full list was thinned out, with hits kept by preference.
ALOX12 inh: Primary qHTS assay for inhibitors of human arachidonate 12S-lipoxygenase (ALOX12): Round 2; Polyunsaturated fatty acid lipoxygenase ALOX12 (Homo sapiens), P18054; purified 12hLO, xylenol orange hydroperoxide absorbance; Potency, µM (top dose mostly 108 µM), inactives show at the top dose activity change, negative = inhibition, most hits filed as inhibitors; 580,000 compounds, 1.1% hits; AID 1671190, 2021; also: potency is read from the fitted curve at half-maximal effect
Target sequence (P18054 whole entry, looked up): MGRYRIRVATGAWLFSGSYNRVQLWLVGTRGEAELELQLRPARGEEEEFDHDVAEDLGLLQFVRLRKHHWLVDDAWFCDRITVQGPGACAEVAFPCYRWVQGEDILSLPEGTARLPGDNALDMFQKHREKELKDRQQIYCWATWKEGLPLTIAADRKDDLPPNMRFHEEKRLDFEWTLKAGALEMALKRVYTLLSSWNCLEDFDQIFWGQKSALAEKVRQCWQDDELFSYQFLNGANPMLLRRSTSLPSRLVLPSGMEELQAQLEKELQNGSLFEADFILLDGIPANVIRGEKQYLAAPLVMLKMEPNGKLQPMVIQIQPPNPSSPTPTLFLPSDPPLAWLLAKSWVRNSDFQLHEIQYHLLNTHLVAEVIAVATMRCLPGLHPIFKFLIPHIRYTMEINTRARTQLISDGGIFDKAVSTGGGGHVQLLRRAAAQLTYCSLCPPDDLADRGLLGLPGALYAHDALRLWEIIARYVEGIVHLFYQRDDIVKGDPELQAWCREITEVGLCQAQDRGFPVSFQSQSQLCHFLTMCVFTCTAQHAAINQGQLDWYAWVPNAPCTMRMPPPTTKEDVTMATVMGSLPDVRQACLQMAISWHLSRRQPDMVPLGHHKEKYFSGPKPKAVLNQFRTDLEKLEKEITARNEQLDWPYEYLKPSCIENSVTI
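Purified human 12hLO (150 nM final) in 25 mM Hepes, 0.01% Triton X-100, pH 7.0 was preincubated 15 min at room temperature with compound. Then 40 uM arachidonic acid was added, 30 min. Hydroperoxide was read by Fe-XO absorbance ratio 573/405 nm.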
HT1080 IDH1KD tx: qHTS for induction of synthetic lethality in tumor cells producing 2HG: qHTS for the HT-1080-IDH1KD cell line; HT-1080 IDH1 knockdown viability, ATP luminescence, 48 h; Potency, µM (doses to about 46.1 µM), for the others: at the highest dose activity, negative = toxicity, hits mostly cytotoxic; 360,000 compounds, 2% hits;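 also: potency is read from the fitted curve at half-maximal effect; 0% = DMSO wells and -100% = cell-free medium wells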
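Assay cells: HT-1080 with IDH1 knockdown, 750 per well, RPMI/5% FBS. Exposure: 48 h at 37 °C following 2 h pre-incubation. Read: CellTiter-Glo luminescence; fitted concentration-response, curve class assigned.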
HT1080NT lethal: qHTS for induction of synthetic lethality in tumor cells producing 2HG: qHTS for the HT-1080-NT fibrosarcoma cell line; Potency, µM (doses to about 46.1 µM), for the others: at the highest dose activity, negative = less viability, actives largely listed as cytotoxic; 360,000 compounds, 1.6% hits; AID 686970, 2013; HT-1080-NT fibrosarcoma viability, CellTiter-Glo ATP luminescence, 48 h;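 also: NT is the 2HG producing partner of a matched IDH1 knockdown line; potency is read from the fitted curve at half-maximal effect; 0% = DMSO-treated cells and -100% = media-only wells without cells; nearly all actives have a fitted effect of over 55% in size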
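750 cells/well, RPMI + 5% FBS; 2 h settle, compound pin-transfer, 48 h at 37 degrees C. CellTiter-Glo 10 min RT, luminescence. Normalized to DMSO and media-only wells.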
IL1B secr inh: qHTS for Inhibitors of Inflammasome Signaling: IL-1-beta AlphaLISA Primary Screen | THP-1 LPS/ATP IL-1B secretion, AlphaLISA, 16 h; stronger effect = lower value | activity change, % at 57.5 µM | 360,000 compounds, 4.7% hits | AID 743279, 2014; in the data active = activity change below about -50%; inconclusive = mostly about -30% to -49%
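Secreted IL-1B measured by AlphaLISA bead assay after 16 h compound exposure of THP-1 cells; compounds (final up to 57.5 uM) added 1 h before LPS (250 ng/mL) and ATP (1.25 mM) stimulation; lower signal means less secretion.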
DT40 TDP1 CPT: qHTS for Inhibitors of human tyrosyl-DNA phosphodiesterase 1 (TDP1): qHTS in cells in presence of CPT. chicken DT40 Tdp1-/-;hTDP1 cells + 20 nM CPT, ATP luminescence, 48 h. Potency, µM (top dose mostly 46.2 µM), for inactives: top-dose activity change, negative = growth inhibition, actives largely listed as inhibitors. 420,000 compounds, 12% hits; also: potency is read from the fitted curve at half-maximal effect; nearly all actives have a fitted effect of over 55% in size
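Cell growth measured by CellTiter-Glo luminescence after a minimum 48 h, 37 C compound exposure with 20 nM CPT in Tdp1-knockout DT40 cells stably expressing hTDP1, seeded 400/well; qHTS titration format.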
DT40 TDP1 no CPT: qHTS for Inhibitors of human tyrosyl-DNA phosphodiesterase 1 (TDP1): qHTS in cells in absence of CPT. DT40 Tdp1-/- hTDP1 cells, no CPT, ATP luminescence, 48 h. Potency, µM (highest dose often 46.2 µM), for inactives: at the highest dose activity change, negative = growth inhibition, usual class: inhibitors. 420,000 compounds, 15% hits. AID 686978, 2013; also: potency is read from the fitted curve at half-maximal effect; nearly all actives have a fitted effect of over 55% in size
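Growth of hTDP1-complemented DT40 Tdp1-knockout cells is measured by ATP luminescence after at least 48 hr compound exposure at 37 °C, with DMSO substituting for the 20 nM CPT used in the parallel screen.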
Starred values were filed as active, the others as inactive; ? = inconclusive; . = no result shown; ! = not confirmed by another sample; [ ] = dose if it differs, or a comment. Unless noted, calls follow the shape of the dose curve; as a rule, active = well fitted curve in the direction sought with a large enough effect; inconclusive = small, poorly fitted or top-dose-only effect, or another doubt; inactive = no such curve, though single readings can be large; an effect the other way counts as inactive or inconclusive. Unless noted, % is scaled to controls: 0 for no effect and ±100 for the full control effect.

SMILES | ALOX12 inh | HT1080 IDH1KD tx | HT1080NT lethal | IL1B secr inh | DT40 TDP1 CPT | DT40 TDP1 no CPT
NNC(=O)c1cnn(-c2ccccc2)c1-n1cccc1 | 3.1% | ? | ? | 11.8 | 3.5% | -12.0%
COc1ccc(C(CC(=O)Nc2ccc(C)c(C)c2)N2Cc3ccccc3C2=O)cc1OC (stereo unspecified) | -12.7% | . | . | . | 14.6µM* | 20.6µM*
Cc1cccc(NC(=O)CSc2nc3ccc(NC(=O)COc4ccccc4F)cc3s2)c1 | 0.0% | . | . | . | 16.4µM* | 6.51µM*
CCN(CC)c1ccc(N=C2C(=O)Nc3ccccc32)cc1 | 6.8% | 20.6µM* | ? | -89.0* | 6.51µM* | 5.8µM*
CC1=CC(=O)C=C(C)C1=NOC(=O)/C=C\c1ccccc1 | -11.6% | -17.4% | -12.5% | 2.9 | 16.4µM* | -6.3%
COc1cc(/C=N/n2c(C)n[nH]c2=S)ccc1OCc1ccc(F)cc1 | ? | 2.2% | -1.6% | 7.0 | ? | 18.4µM*
Cc1ccc(C(OCC(O)CNC(C)c2ccccc2)c2ccccc2)cc1 (stereo unspecified) | ? | 18.4µM* | 14.6µM* | -106.6* | 7.31µM* | 11.6µM*
COCC(=O)N(C1CCOCC1)C1CCN(S(=O)(=O)c2ccccc2F)CC1 | 12.6% | . | . | . | . | .
CN(Cc1ccccc1)c1cc2c(c3c1ccn3C)C1CCC2O1 (stereo unspecified) | ? | ? | -26.6% | -2.4 | ? | 18.4µM*
CCc1cccc2c1Sc1ccccc1CC2N1CCNCC1 (stereo unspecified) | ? | ? | -17.8% | -92.5* | 16.4µM* | 16.4µM*
C[C@H](NC(=O)CCn1ccc2ccc(F)cc21)C(=O)O | -16.2% | . | . | . | . | .
Cc1cc(C)cc(NC(=O)C(C)Sc2ccccc2)c1 (stereo unspecified) | 16.0% | . | . | . | . | .
Cc1cccc(OCC(=O)N(Cc2cccs2)c2ccc(Cl)cc2)c1C | 0.0% | . | . | . | ? | ?
COc1ccc(-c2ccc3c(c2)S(=O)(=O)c2cccc(C(=O)N4CCN(c5ccc(Cl)cn5)CC4)c2C3=O)cc1OC | -17.5% | -3.0% | 4.9% | 61.4 | -5.1% | ?
CCCc1sc(N/N=C/c2ccccn2)nc1-c1ccc(F)cc1 | . | 3.16µM* | 2.82µM* | -100.1* | 4.61µM* | 4.61µM*
COc1ccc(C(=O)/C=C/c2cn(CN3CCN(C)CC3)c3ccccc23)cc1 | . | ? | -3.1%[9.24 µM] | -68.2* | -26.6% | ?
COc1ccc(CCNC(=O)C(C(=O)c2ccccc2)n2ccccc2=O)cc1OC (stereo unspecified) | -13.7% | 6.6% | 6.1% | -1.8 | -19.6% | 5.8µM*
CN1CCC(N[C@@H]2CO[C@H](CNC(=O)CC(C)(C)C)[C@H]2O)CC1 | -12.5%[176 µM] | . | . | . | . | .
COc1cc(NC(=O)Cn2cccc2-c2nc(-c3ccc(F)cc3)no2)cc(OC)c1 | -21.6% | . | . | . | . | .
c1ccc(-c2csc(Nc3nc(N4CCOCC4)nc(N4CCOCC4)n3)n2)cc1 | 0.0% | -7.3% | 0.0% | ? | ? | 10.3µM*
O=C1CC(N(CCc2ccccc2)C(=S)Nc2ccccc2)C(=O)N1c1ccccc1 (stereo unspecified) | -15.5% | ? | ? | ? | ? | ?
COc1ccc(C(=O)NCC(=O)OCc2ccc([N+](=O)[O-])cc2)cc1 | -5.7% | 6.6% | 23.0% | 0.0 | -12.5% | 1.9%
Cc1cc(OC(=O)c2c(C)cc(OC(=O)c3c(C)cc(O)cc3O)cc2O)cc(O)c1C(=O)O | 35.5µM* | 5.6% | 0.0% | 3.2 | 12.2% | -10.8%
Nc1c(Cl)cc(C2=NCCn3c2c2ccc([N+](=O)[O-])cc2[n+]3[O-])cc1Cl | ? | -12.2% | -12.9% | -0.5 | 1.84µM* | 5.8µM*
CC(C)c1ccc(NC(=O)C2(C)Cc3c(-c4cccc(C(N)=O)c4)ccnc3O2)cc1 (stereo unspecified) | 1.1% | ? | ? | -69.1* | ? | ?
SMILES | ALOX12 inh | HT1080 IDH1KD tx | HT1080NT lethal | IL1B secr inh | DT40 TDP1 CPT | DT40 TDP1 no CPT
Cc1ccsc1-c1nc(-c2ccc3c(c2)OCCCO3)cs1 | -32.1% | . | . | . | . | .
C=C(C)Cn1c(NCc2ccccc2)nc2c1c(=O)n(C)c(=O)n2C | 1.7% | . | . | . | . | .
O=C(Oc1ccc(/C=N/Nc2nc(N3CCCCC3)nc(N3CCCCC3)n2)cc1)c1ccco1 | 6.6% | 4.2% | 1.5% | -2.5 | ? | 16.4µM*
COc1cccc2c1OCCCN(C(=O)CC1COCCN1)C2 (stereo unspecified) | 15.1% | . | . | . | . | .
CCCCCC(=O)N1C[C@H](n2cc(COC(=O)c3ccccc3)nn2)[C@@H](O)C[C@@H]1c1ccc(Cl)cc1 | ? | ? | ? | -1.1 | ? | 16.4µM*
CNc1nc(-c2ccccc2)[n+](-c2ccc(C)cc2)s1 | 7.08µM* | 0.5% | -8.8% | -79.1* | 3.26µM* | 5.17µM*
CNC(=O)[C@@H]1CN(C(=O)Cn2c(=O)oc3ccccc32)C[C@H]1COC | 32.6% | . | . | . | . | .
Cn1c(=O)c(C(=O)NNC(=O)c2ccc(Br)cc2)c(O)c2ccccc21 | -1.6% | 14.6µM* | 20.6µM* | 23.7 | ? | 18.4µM*
Cc1ccc(-n2c(O)c(/C=N/NC(=O)C3COc4ccccc4O3)c3ccccc3c2=O)cc1 (stereo unspecified) | -24.7% | -13.5% | -8.7% | 45.0 | ? | 25.9µM*
O=C(NCc1ccccc1)NC12CC3CC(CC(C3)C1)C2 | 0.0% | -4.7% | 3.4% | -0.6 | 14.6µM* | 20.6µM*
Cc1cnc(-c2ccccc2)n1C1CCN(C(=O)c2ccco2)CC1 | 60.7% | . | . | . | . | .
COc1cccc(-c2cc(NC=O)c3ncc(-c4ccc(F)c(Cl)c4)n3c2)c1 | -29.4% | -2.5% | -5.6% | ? | ? | ?
O=C1c2ccccc2C(Nc2ccc(S(=O)(=O)N3CCCCC3)cc2)N1c1ccccn1 (stereo unspecified) | 35.0% | -0.9% | 1.6% | ? | ? | 20.6µM*
